Results as given in the supplement of paper PMC12282887.
± gives the standard deviation of the averaged measurements.

Tested on: E. coli BW25113 marRABp lux reporter
Experiment: promoter activity interaction Z-score (Lux/OD deviation from empty-vector control); higher = stronger promoter induction by the compound
Experimental: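 E. coli BW25113 (wild type or ΔmarA/ΔsoxS/Δrob) carrying pTU175 luxCDABE promoter reporters was grown in LB in 384-well plates at 37°C with each of 94 compounds at 4 two-fold concentrations, in biological duplicates. Luminescence and OD600 were read every 30 min for 12 h and integrated as AUC over 8 h (0-8 h WT, 1-9 h mutants). Lux AUC was divided by OD AUC; the interaction score is the residual of a Huber robust fit of each promoter against the empty-vector control, then Z-transformed per promoter.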

Compound: NC[C@H]1O[C@H](O[C@H]2[C@H](O)[C@@H](O[C@H]3O[C@H](CO)[C@@H](O)[C@H](N)[C@H]3O)[C@H](N)C[C@@H]2N)[C@H](N)C[C@@H]1O [Tobramycin]
- promoter activity interaction Z-score (0.12 µg/ml, genetic background: wild type): -0.211 ± 0.075
- promoter activity interaction Z-score (0.12 µg/ml, genetic background: ΔmarA): -0.0912 ± 0.16
- promoter activity interaction Z-score (0.12 µg/ml, genetic background: Δrob): -0.0729 ± 0.021
- promoter activity interaction Z-score (0.12 µg/ml, genetic background: ΔsoxS): -0.3 ± 0.41
- promoter activity interaction Z-score (0.23 µg/ml, genetic background: wild type): -0.379 ± 0.14
- promoter activity interaction Z-score (0.23 µg/ml, genetic background: ΔmarA): -0.269 ± 0.26
- promoter activity interaction Z-score (0.23 µg/ml, genetic background: Δrob): -0.264 ± 0.11
- promoter activity interaction Z-score (0.23 µg/ml, genetic background: ΔsoxS): -0.0572 ± 0.44
- promoter activity interaction Z-score (0.47 µg/ml, genetic background: wild type): 0.112 ± 0.2
- promoter activity interaction Z-score (0.47 µg/ml, genetic background: ΔmarA): 0.108 ± 0.0063
- promoter activity interaction Z-score (0.47 µg/ml, genetic background: Δrob): 0.123 ± 0.14
- promoter activity interaction Z-score (0.47 µg/ml, genetic background: ΔsoxS): 0.021 ± 0.34

Compound: CC1(C)S[C@@H]2[C@H](NC(=O)[C@H](N)c3ccc(O)cc3)C(=O)N2[C@H]1C(=O)O [Amoxicillin]
- promoter activity interaction Z-score (0.25 µg/ml, genetic background: wild type): -0.00562 ± 0.025
- promoter activity interaction Z-score (0.25 µg/ml, genetic background: ΔmarA): -0.347 ± 0.22
- promoter activity interaction Z-score (0.25 µg/ml, genetic background: Δrob): -0.215 ± 0.082
- promoter activity interaction Z-score (0.25 µg/ml, genetic background: ΔsoxS): -0.207 ± 0.2
- promoter activity interaction Z-score (0.5 µg/ml, genetic background: wild type): -0.157 ± 0.027
- promoter activity interaction Z-score (0.5 µg/ml, genetic background: ΔmarA): -0.297 ± 0.22
- promoter activity interaction Z-score (0.5 µg/ml, genetic background: Δrob): -0.322 ± 0.047
- promoter activity interaction Z-score (0.5 µg/ml, genetic background: ΔsoxS): -0.372 ± 0.14
- promoter activity interaction Z-score (1 µg/ml, genetic background: wild type): -0.138 ± 0.097
- promoter activity interaction Z-score (1 µg/ml, genetic background: ΔmarA): -0.483 ± 0.18
- promoter activity interaction Z-score (1 µg/ml, genetic background: Δrob): -0.211 ± 0.031
- promoter activity interaction Z-score (1 µg/ml, genetic background: ΔsoxS): -0.251 ± 0.091
- promoter activity interaction Z-score (2 µg/ml, genetic background: wild type): 2.97
- promoter activity interaction Z-score (2 µg/ml, genetic background: ΔmarA): 2.07
- promoter activity interaction Z-score (2 µg/ml, genetic background: Δrob): 3.21
- promoter activity interaction Z-score (2 µg/ml, genetic background: ΔsoxS): 1.67

Compound: CC[C@H](C)[C@H](N)C1=N[C@H](C(=O)N[C@@H](CC(C)C)C(=O)N[C@H](CCC(=O)O)C(=O)N[C@H](C(=O)N[C@H]2CCCCNC(=O)[C@H](CC(N)=O)NC(=O)[C@@H](CC(=O)O)NC(=O)[C@H](Cc3cnc[nH]3)NC(=O)[C@@H](Cc3ccccc3)NC(=O)[C@H]([C@@H](C)CC)NC(=O)[C@@H](CCCN)NC2=O)[C@@H](C)CC)CS1 [Bacitracin]
- promoter activity interaction Z-score (35.6 µg/ml, genetic background: wild type): 0.278 ± 0.2
- promoter activity interaction Z-score (35.6 µg/ml, genetic background: ΔmarA): 0.153 ± 0.22
- promoter activity interaction Z-score (35.6 µg/ml, genetic background: Δrob): -0.0986 ± 0.2
- promoter activity interaction Z-score (35.6 µg/ml, genetic background: ΔsoxS): -0.193 ± 0.086
- promoter activity interaction Z-score (71.1 µg/ml, genetic background: wild type): -0.0216 ± 0.19
- promoter activity interaction Z-score (71.1 µg/ml, genetic background: ΔmarA): -0.262 ± 0.16
- promoter activity interaction Z-score (71.1 µg/ml, genetic background: Δrob): -0.251 ± 0.062
- promoter activity interaction Z-score (71.1 µg/ml, genetic background: ΔsoxS): -0.169 ± 0.029
- promoter activity interaction Z-score (142.3 µg/ml, genetic background: wild type): -0.588 ± 0.2
- promoter activity interaction Z-score (142.3 µg/ml, genetic background: ΔmarA): -0.5787 ± 0.0025
- promoter activity interaction Z-score (142.3 µg/ml, genetic background: Δrob): -0.542 ± 0.048
- promoter activity interaction Z-score (142.3 µg/ml, genetic background: ΔsoxS): -0.36 ± 0.085
- promoter activity interaction Z-score (284.5 µg/ml, genetic background: wild type): 0.158 ± 0.24
- promoter activity interaction Z-score (284.5 µg/ml, genetic background: ΔmarA): 0.0811 ± 0.011
- promoter activity interaction Z-score (284.5 µg/ml, genetic background: Δrob): -0.159 ± 0.29
- promoter activity interaction Z-score (284.5 µg/ml, genetic background: ΔsoxS): 0.576 ± 0.23
